This note sets out measurements from PubChem BioAssay (NCATS).

Inconclusive results are not listed. The source made the active and inactive calls. The call rests on the fitted dose curve; in most records, active means well fitted cell-killing curve with a large enough effect; inconclusive means small, poorly fitted or top-dose-only effect, or effect the other way; inactive means no such curve, though single readings can be large or run the other way.

Assay [1] is described as follows: Quantitative High-Throughput drug screen in 47 multiple myeloma cell lines against the NCATS MIPE library collection: FR4_PLB cell viability assay (AID 1918924; further: nearly all actives have a fitted effect of over 35% in size). Summed up: (§1)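 Luminescent ATP measurement with CellTiter-Glo gives viability, scaled between DMSO-only wells (100%) and media-only wells (0%). Cells, 500 per well, faced library compounds for 48 hours at 37C.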

A short description of assay [2]: Quantitative High-Throughput drug screen in 47 multiple myeloma cell lines against the NCATS MIPE library collection: Delta47_JCRB cell viability assay (AID 1918925; further: nearly all actives have a fitted effect of over 45% in size). In short, it runs like this: as §1
Assay [3] is described as follows: Quantitative High-Throughput drug screen in 47 multiple myeloma cell lines against the NCATS MIPE library collection: EJM_DSMZ cell viability assay (AID 1918926; further: nearly all actives have a fitted effect of over 30% in size). Summed up:
as §1

Assay [4] can be described thus: Quantitative High-Throughput drug screen in 47 multiple myeloma cell lines against the NCATS MIPE library collection: ARP1_JJKsccF8 cell viability assay (AID 1918928; further: nearly all actives have a fitted effect of over 40% in size). Summed up: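 ATP readout (CellTiter-Glo), 48 h drug incubation, 37 °C/5% CO2, 500 cells per well; normalisation to DMSO (100%) and media-only (0%) controls.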
The nature of assay [5]: Quantitative High-Throughput drug screen in 47 multiple myeloma cell lines against the NCATS MIPE library collection: AMO1_DSMZ cell viability assay (AID 1918927; further: nearly all actives have a fitted effect of over 30% in size). Summed up:
as §1

A short description of assay [6]: Quantitative High-Throughput drug screen in 47 multiple myeloma cell lines against the NCATS MIPE library collection: ARD_JJKsccE7 cell viability assay (AID 1918929). Summed up: as §1
Potency means the concentration at half of the fitted maximal effect.

With `C=CC1=C(C(=O)O)N2C(=O)[C@@H](NC(=O)C(=NO)c3csc(N)n3)[C@H]2SC1`, the Potency result in assay [1], in assay [2], in assay [3] and in assay [4] was “inactive” each time.

Consider `CCNC(=O)c1cc2c(-c3cc(OCCN4CCCC4)c(Cl)cc3Cl)nc(N)nc2s1`, for which the Potency in assay [1] is 1480 nM (active); in assay [2] it was 1050 nM (active); in assay [3], 2090 nM (active); in assay [5], 935 nM (active); in assay [4], 1660 nM (active); in assay [6] it was 526 nM (active).

Take `C=C1C(=CC=C2CCC[C@]3(C)[C@@H]([C@H](C)CCCC(C)(C)O)CC[C@@H]23)C[C@@H](O)C[C@@H]1O`: the Potency is 14800 nM (active) in assay [1]; 9350 nM (active) in assay [2]; 2350 nM (active) in assay [3]; 935 nM (active) in assay [5]; 4180 nM (active) in assay [6].

Consider `O=C1NC(=O)[C@@H](c2cn3c4c(cccc24)CCC3)[C@H]1c1c[nH]c2ccccc12`, for which the Potency in assay [1] is 74.3 nM (active); in assay [2] it was 235 nM (active); in assay [3], 20900 nM (active); in assay [5] it was 46.9 nM (active); in assay [6] it was 66.2 nM (active).

Turning to `CC[C@H]1OC(=O)[C@H](C)[C@@H](O[C@H]2C[C@@](C)(OC)[C@@H](O)[C@H](C)O2)[C@H](C)[C@@H](O[C@@H]2O[C@H](C)C[C@H](N(C)C)[C@@H]2O)[C@](C)(OC)C[C@@H](C)C(=O)[C@H](C)[C@@H](O)[C@]1(C)O`, the Potency result in assay [1], in assay [2], in assay [5] and in assay [4] was “inactive” in each case.

In the case of `O=C(C=CC#Cc1cccc(NS(=O)(=O)c2ccccc2)c1)NO`, the Potency in assay [1] was 1180 nM (active); in assay [2] it was 1180 nM (active); in assay [3], 5900 nM (active); in assay [4] it was 372 nM (active); in assay [6], 1180 nM (active).

On to `CC(=O)NCC(=O)N1[C@H]2CC[C@H]1c1cc(Nc3ncc(C(F)(F)F)c(NC4CCC4)n3)ccc12`, for which the Potency was 9350 nM (active) in assay [1]; 662 nM (active) in assay [2]; 7430 nM (active) in assay [3]; 235 nM (active) in assay [5]; 4690 nM (active) in assay [4]; 1660 nM (active) in assay [6].

With `CC(=O)OCC(=O)[C@@]12N=C(C)O[C@H]1C[C@H]1[C@@H]3CCC4=CC(=O)C=C[C@]4(C)[C@@H]3[C@@H](O)C[C@@]12C`, the Potency entry in assay [1], in assay [2], in assay [3] and in assay [4] was “inactive” in each case. Besides, the Potency in assay [6] was 1050 nM (active).

Take `C=CCNC1=C2C[C@@H](C)C[C@H](OC)[C@@H](O)[C@@H](C)C=C(C)[C@H](OC(N)=O)[C@@H](OC)C=CC=C(C)C(=O)NC(=CC1=O)C2=O`: the Potency was 662 nM (active) in assay [1]; 1050 nM (active) in assay [2]; 4180 nM (active) in assay [3]; 93.5 nM (active) in assay [5]; 148 nM (active) in assay [4]; 93.5 nM (active) in assay [6].

Consider `CC[C@@]1([C@@H]2O[C@@H]([C@H]3O[C@@](O)(CO)[C@H](C)C[C@H]3C)C[C@H]2C)CC[C@H]([C@]2(C)CC[C@]3(C[C@H](O)[C@@H](C)[C@@H]([C@@H](C)[C@@H](OC)[C@H](C)C(=O)O)O3)O2)O1`, for which the Potency is 812 nM (active) in assay [1]; 457 nM (active) in assay [2]; 2040 nM (active) in assay [3]; 57.5 nM (active) in assay [5]; 911 nM (active) in assay [6].

As to `CCC(C=C[C@@H]1OC(=O)C=C[C@H]1C)=C[C@H](C)CC=CC(C)=C[C@@H](C)C(=O)[C@@H](C)[C@H](O)[C@@H](C)CC(C)=CC(=O)O`, the Potency in assay [1] was 31.1 nM (active); in assay [2], 22 nM (active); in assay [3] it was 27.7 nM (active); in assay [5] it was 34.9 nM (active); in assay [4], 27.7 nM (active); in assay [6] it was 34.9 nM (active).

Consider `CN(N=O)C(=O)N[C@H]1C(O)OC(CO)[C@@H](O)[C@H]1O` (stereo partly drawn), for which the Potency entry in assay [1], in assay [2], in assay [5], in assay [4] and in assay [6] was “inactive” each time.

Take `CN1CCCN(C(=O)c2cccc(-c3ccc(C=C4C(=O)Nc5ccc(Cl)cc54)o3)c2)CC1`: the Potency in assay [1] was 26400 nM (active); in assay [2], 20900 nM (active); in assay [5] it was 7430 nM (active); in assay [4] it was 16600 nM (active); in assay [6] it was 8330 nM (active).

Turning to `CC(C=CC(=O)NO)=C[C@@H](C)C(=O)c1ccc(N(C)C)cc1`, the Potency is 332 nM (active) in assay [1]; 235 nM (active) in assay [2]; 235 nM (active) in assay [5]; 209 nM (active) in assay [4]; 264 nM (active) in assay [6].

In the case of `CS[C@H]1SC[C@@H]2C(=O)N(C)[C@H](C(C)C)C(=O)OC[C@H](NC(=O)c3cnc4ccccc4n3)C(=O)N[C@H](C)C(=O)N(C)[C@@H]1C(=O)N(C)[C@H](C(C)C)C(=O)OC[C@H](NC(=O)c1cnc3ccccc3n1)C(=O)N[C@H](C)C(=O)N2C`, the Potency is 4.2 nM (active) in assay [1], 1 nM (active) in assay [2], 5.9 nM (active) in assay [3] and 3.3 nM (active) in assay [4].

On to `CC(=O)C1=C(O)C=C2Oc3c(C(C)=O)c(O)c(C)c(O)c3C2(C)C1=O` (stereo not drawn), for which the Potency result in assay [1], in assay [2], in assay [3] and in assay [4] was “inactive” in each case.

For `COC1=C2C[C@@H](C)C[C@H](OC)[C@@H](O)[C@@H](C)C=C(C)[C@H](OC(N)=O)[C@@H](OC)C=CC=C(C)C(=O)NC(=CC1=O)C2=O`, the Potency in assay [1] was 332 nM (active); in assay [2], 132 nM (active); in assay [3], 372 nM (active); in assay [4], 118 nM (active).

For `O=C(O)[C@H](CC(=O)N1C[C@@H]2CCCC[C@H]2C1)Cc1ccccc1`, the Potency entry in assay [1], in assay [2], in assay [3] and in assay [4] was “inactive” in each case.
